Common to all, as to assay: DAPPL (digital affinity profiling via proximity ligation, sequencing); 10 mM Tris-HCl pH 7.5, 50 mM NaCl, 1 mM DTT, 4% glycerol, room temperature, 30 min; GST-TFs on glutathione beads, 16-mer random dsDNA library, 0.1% formaldehyde crosslink after washing; high values mean tight binding
Conditions in all cases: protein: recombinant; tags: N-terminal GST; dsDNA, one strand shown

Experiment [1] concerns the target T1, ELK1 (Homo sapiens, UniProt P19419 1-428).
T1 sequence: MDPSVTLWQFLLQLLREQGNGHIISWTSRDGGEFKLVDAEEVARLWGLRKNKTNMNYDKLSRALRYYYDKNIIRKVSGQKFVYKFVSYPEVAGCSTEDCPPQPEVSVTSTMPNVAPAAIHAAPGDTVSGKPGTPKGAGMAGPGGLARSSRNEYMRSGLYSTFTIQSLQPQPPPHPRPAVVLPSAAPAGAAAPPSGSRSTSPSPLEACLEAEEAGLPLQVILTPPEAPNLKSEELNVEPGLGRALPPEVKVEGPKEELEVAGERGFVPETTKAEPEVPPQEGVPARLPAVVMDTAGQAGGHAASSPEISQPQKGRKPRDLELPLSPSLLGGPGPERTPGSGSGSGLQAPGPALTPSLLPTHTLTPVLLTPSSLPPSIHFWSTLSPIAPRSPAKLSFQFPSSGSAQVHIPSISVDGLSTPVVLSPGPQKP
The essentials:
(§1)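 GST fusions of human transcription factors were expressed in yeast and captured with glutathione beads. Once given DNA barcodes and pooled alongside a tag-only sample, they were incubated for 30 min at room temperature with 200 nmole of a random double-stranded 16-mer DNA library in Tris/NaCl/DTT/glycerol buffer, then washed, crosslinked (0.1% formaldehyde), proximity-ligated, PCR-amplified and sequenced on an Illumina NextSeq500. The binding signal of each hexamer is its read frequency for a factor divided by its frequency for the tag-only sample.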

In experiment [2] the target is T2, GABPA (Homo sapiens, UniProt Q06546 1-454).
T2 sequence: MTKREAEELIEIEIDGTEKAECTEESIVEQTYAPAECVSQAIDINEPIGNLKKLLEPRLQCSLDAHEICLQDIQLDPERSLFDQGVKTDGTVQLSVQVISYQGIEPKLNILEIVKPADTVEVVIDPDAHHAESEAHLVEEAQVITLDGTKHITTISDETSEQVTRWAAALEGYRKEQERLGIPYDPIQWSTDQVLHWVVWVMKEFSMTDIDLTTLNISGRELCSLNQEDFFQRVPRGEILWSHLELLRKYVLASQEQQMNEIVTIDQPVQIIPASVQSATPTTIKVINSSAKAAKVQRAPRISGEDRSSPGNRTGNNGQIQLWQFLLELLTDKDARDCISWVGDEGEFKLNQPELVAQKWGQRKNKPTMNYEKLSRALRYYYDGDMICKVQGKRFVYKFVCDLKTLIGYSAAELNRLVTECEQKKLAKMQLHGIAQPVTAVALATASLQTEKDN
The essentials:
as §1

In experiment [3] the target is T3, ERG (Homo sapiens, UniProt P11308 1-479).
T3 sequence: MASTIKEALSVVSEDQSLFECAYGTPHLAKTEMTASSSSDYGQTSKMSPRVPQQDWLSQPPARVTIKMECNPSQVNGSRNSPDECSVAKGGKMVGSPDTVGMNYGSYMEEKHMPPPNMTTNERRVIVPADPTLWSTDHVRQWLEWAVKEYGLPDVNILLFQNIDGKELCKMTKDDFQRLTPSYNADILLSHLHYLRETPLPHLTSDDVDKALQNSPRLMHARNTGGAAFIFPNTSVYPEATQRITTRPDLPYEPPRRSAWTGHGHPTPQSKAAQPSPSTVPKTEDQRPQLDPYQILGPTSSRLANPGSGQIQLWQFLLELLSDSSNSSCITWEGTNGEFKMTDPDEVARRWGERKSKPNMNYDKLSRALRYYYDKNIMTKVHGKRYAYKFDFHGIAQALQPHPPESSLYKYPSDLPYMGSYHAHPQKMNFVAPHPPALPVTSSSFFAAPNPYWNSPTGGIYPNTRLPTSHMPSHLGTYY
The method, boiled down:
as §1

The target in experiment [4] is ELF1 (Homo sapiens, UniProt P32519 1-619). The essentials: as §1
Sequence of ELF1 (P32519 whole entry): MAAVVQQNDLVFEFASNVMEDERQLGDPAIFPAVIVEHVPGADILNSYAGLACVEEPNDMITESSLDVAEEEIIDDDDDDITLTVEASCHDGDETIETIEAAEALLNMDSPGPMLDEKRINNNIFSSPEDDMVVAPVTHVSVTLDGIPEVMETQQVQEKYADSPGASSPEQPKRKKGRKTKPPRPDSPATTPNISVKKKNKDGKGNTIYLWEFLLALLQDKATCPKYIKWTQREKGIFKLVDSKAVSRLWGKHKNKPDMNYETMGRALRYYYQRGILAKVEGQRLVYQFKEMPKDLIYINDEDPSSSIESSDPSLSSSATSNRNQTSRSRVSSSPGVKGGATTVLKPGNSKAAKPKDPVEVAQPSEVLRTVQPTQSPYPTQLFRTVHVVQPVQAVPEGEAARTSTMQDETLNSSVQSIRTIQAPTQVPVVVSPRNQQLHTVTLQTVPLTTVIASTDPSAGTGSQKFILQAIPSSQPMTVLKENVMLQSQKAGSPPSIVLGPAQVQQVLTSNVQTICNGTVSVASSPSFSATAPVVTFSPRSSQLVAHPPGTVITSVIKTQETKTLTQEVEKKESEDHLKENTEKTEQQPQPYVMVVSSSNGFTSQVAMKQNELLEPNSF
In experiment [5] the target is T4, EHF (Homo sapiens, UniProt Q9NZC4 1-300).
T4 sequence: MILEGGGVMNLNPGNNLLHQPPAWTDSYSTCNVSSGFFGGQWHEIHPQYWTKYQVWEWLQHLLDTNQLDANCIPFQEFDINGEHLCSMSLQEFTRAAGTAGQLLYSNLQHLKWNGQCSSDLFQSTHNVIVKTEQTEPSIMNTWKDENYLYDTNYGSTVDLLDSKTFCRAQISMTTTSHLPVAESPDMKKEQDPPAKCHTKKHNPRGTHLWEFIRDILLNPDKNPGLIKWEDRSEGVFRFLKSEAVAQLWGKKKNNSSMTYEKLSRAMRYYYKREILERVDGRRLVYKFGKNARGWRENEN
The method, boiled down:
as §1

Experiment [6] concerns the target T5, FEV (Homo sapiens, UniProt Q99581 1-238).
T5 sequence: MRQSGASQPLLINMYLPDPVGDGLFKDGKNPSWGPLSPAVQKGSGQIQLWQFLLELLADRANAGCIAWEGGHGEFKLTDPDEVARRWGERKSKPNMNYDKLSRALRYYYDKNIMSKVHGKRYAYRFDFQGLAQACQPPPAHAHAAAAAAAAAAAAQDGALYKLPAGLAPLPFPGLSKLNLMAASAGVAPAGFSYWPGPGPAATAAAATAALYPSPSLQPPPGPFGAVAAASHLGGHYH
The method, boiled down:
as §1

Experiment [7] deals with ETV5 (Homo sapiens, UniProt P41161 1-510). The essentials:
as §1

Experiment [8] has as its target ELF4 (Homo sapiens, UniProt Q99607 1-663). The method, boiled down: as §1
Experiment [9] has as its target T6, ELK4 (Homo sapiens, UniProt P28324-2 1-405).
T6 sequence: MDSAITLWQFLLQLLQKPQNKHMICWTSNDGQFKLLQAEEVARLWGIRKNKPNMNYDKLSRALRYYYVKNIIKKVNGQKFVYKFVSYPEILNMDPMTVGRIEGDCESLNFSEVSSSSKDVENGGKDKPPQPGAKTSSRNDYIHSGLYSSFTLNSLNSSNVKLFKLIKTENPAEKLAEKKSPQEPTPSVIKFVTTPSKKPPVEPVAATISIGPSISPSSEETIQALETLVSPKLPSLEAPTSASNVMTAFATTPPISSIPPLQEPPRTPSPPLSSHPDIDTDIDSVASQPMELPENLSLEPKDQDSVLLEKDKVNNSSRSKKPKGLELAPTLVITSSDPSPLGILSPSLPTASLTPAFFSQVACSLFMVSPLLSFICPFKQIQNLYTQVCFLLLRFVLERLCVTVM
The essentials:
as §1

Experiment [10] has as its target T7, ETV2 (Homo sapiens, UniProt O00321 1-342).
T7 sequence: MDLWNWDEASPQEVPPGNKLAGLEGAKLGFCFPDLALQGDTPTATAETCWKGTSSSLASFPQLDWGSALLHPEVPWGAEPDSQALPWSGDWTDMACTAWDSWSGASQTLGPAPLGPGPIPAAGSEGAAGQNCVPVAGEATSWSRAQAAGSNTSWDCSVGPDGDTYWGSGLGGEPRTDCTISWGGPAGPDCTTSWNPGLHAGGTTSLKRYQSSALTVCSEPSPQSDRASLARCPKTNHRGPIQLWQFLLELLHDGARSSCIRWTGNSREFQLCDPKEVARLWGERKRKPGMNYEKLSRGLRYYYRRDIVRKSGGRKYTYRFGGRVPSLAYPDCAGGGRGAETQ
The essentials:
as §1

Experiment [11] has as its target ETV1 (Homo sapiens, UniProt P50549 1-477). The essentials: as §1
The target in experiment [12] is T8, ERF (Homo sapiens, UniProt P50548 1-548).
T8 sequence: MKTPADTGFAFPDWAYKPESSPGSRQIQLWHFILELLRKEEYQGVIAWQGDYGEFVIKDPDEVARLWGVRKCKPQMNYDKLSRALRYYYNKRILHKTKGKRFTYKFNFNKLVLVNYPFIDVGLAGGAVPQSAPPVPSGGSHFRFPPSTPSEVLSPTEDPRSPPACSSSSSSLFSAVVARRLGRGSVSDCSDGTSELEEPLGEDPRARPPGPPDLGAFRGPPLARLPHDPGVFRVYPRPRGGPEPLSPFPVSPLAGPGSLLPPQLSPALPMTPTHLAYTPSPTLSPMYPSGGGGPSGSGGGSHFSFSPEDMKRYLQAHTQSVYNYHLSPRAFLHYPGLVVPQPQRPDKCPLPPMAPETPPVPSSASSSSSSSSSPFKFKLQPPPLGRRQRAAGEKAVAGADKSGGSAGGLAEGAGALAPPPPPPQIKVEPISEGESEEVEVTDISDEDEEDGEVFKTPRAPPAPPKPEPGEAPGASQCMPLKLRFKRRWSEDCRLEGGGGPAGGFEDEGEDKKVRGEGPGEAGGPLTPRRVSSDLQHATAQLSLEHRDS
The method, boiled down:
as §1

Experiment [13] deals with T9, ETV3L (Homo sapiens, UniProt Q6ZN32 1-361).
T9 sequence: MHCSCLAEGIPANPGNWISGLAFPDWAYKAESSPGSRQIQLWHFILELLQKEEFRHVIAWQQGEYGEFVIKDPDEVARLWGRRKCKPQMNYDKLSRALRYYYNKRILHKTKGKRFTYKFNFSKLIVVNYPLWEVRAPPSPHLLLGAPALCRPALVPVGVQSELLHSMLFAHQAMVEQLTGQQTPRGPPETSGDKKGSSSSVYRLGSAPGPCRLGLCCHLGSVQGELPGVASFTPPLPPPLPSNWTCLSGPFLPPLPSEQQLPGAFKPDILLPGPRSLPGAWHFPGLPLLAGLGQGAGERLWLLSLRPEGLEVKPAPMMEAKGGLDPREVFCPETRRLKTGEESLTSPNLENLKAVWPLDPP
The method, boiled down:
as §1

Experiment [14] concerns the target T10, ETS2 (Homo sapiens, UniProt P15036 1-469).
T10 sequence: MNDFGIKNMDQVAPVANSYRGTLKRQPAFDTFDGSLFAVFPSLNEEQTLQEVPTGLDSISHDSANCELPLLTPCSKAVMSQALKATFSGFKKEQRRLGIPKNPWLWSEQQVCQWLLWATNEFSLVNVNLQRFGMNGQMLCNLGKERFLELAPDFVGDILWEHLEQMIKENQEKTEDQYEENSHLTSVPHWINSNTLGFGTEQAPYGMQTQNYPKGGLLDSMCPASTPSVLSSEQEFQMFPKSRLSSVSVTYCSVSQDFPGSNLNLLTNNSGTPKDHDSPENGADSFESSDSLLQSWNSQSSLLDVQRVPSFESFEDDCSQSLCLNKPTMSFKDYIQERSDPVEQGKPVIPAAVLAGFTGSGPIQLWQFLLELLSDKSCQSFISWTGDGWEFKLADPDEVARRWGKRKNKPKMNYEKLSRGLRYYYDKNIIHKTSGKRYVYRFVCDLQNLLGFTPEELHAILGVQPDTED
The essentials:
as §1

Experiment [15] concerns the target T11, SPDEF (Homo sapiens, UniProt O95238 1-335).
T11 sequence: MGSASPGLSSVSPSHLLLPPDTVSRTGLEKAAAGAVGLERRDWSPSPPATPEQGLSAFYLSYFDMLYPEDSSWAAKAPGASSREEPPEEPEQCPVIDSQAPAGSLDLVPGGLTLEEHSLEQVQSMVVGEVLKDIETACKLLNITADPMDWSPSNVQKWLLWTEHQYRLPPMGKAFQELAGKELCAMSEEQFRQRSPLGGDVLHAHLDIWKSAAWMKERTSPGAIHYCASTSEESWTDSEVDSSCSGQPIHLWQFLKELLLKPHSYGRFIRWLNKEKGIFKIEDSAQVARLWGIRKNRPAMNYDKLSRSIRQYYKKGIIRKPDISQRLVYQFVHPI
The essentials:
as §1

For experiment [16], the target named is T12, ETV7 (Homo sapiens, UniProt Q9Y603 1-341).
T12 sequence: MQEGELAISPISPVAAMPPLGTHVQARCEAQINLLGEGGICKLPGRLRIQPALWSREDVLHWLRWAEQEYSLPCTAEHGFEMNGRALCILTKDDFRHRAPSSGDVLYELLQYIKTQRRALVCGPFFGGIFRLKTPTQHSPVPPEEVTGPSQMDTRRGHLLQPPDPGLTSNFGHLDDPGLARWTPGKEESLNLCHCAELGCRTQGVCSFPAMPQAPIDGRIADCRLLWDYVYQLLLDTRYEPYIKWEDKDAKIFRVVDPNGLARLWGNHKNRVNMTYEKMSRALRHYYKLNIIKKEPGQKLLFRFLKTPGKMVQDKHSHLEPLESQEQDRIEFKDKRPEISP
The method, boiled down:
as §1

Experiment [17] addresses T13, ETV3 (Homo sapiens, UniProt P41162-2 1-143).
T13 sequence: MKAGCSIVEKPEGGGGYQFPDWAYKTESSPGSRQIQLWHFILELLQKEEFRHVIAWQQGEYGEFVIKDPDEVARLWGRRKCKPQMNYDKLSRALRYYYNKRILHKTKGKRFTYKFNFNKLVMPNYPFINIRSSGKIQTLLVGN
The essentials:
as §1

For experiment [18], the target named is ETV6 (Homo sapiens, UniProt P41212 1-452). The essentials: as §1
Sequence of ETV6 (P41212 whole entry): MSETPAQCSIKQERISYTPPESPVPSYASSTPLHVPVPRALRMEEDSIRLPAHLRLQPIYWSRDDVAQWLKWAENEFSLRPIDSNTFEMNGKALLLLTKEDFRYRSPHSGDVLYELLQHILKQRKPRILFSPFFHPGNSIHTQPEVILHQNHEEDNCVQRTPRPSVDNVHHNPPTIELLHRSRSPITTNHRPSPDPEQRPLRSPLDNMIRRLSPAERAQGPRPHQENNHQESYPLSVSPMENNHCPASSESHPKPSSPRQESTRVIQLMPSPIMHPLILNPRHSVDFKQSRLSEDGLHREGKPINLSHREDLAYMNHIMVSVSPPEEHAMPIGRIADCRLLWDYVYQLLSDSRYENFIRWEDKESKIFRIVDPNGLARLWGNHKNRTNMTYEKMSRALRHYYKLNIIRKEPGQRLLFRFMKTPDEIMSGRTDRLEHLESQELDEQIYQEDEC

Sequence of ETV1 (P50549 whole entry): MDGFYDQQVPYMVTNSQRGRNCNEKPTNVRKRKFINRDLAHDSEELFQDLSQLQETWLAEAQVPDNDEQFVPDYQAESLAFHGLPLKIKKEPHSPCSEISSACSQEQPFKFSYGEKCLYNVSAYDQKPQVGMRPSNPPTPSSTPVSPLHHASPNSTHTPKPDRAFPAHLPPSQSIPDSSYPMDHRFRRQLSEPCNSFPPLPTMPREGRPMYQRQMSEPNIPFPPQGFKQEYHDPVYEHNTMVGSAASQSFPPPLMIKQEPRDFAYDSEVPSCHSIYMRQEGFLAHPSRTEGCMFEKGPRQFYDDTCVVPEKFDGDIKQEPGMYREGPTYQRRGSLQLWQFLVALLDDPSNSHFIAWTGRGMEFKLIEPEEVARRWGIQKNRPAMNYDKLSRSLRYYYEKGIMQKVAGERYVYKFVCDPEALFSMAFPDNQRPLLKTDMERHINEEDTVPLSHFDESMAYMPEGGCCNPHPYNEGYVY
Sequence of ELF4 (Q99607 whole entry): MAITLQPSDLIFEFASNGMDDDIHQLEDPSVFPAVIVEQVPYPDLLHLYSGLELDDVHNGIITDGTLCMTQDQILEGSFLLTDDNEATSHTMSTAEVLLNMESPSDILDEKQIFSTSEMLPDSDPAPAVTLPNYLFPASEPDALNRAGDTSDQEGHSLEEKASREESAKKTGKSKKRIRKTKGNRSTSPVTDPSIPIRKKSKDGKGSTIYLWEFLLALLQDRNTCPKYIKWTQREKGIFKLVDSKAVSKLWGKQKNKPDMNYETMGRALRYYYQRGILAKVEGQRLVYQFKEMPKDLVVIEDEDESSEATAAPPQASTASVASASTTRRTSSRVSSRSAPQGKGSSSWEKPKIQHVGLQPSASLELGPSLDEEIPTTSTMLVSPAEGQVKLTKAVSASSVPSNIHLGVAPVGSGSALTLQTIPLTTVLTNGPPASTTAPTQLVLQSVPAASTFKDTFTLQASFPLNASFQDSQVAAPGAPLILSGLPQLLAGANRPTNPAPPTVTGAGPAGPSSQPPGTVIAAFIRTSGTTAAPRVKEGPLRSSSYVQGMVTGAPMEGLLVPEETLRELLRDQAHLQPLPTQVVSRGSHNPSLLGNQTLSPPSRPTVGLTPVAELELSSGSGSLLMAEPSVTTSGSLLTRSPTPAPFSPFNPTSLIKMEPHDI
Sequence of ETV5 (P41161 whole entry): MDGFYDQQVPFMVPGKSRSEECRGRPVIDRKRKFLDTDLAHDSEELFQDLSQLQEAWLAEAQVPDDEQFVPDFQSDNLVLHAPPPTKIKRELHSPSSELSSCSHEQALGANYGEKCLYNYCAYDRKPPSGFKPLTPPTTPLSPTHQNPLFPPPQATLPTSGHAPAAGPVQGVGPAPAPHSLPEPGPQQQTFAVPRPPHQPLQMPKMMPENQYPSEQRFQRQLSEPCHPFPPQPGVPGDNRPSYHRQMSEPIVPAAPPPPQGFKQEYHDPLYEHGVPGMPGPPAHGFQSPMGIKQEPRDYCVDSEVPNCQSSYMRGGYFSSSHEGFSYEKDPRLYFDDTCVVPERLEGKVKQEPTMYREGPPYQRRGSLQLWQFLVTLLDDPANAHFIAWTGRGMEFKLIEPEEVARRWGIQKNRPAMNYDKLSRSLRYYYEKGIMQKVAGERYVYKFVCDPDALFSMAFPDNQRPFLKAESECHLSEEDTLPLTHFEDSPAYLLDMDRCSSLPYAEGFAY

For AAGGGC, the binding signal in experiment [1] was 1.02 fold enrichment (6-mer frequency, TF over GST control); in [2] it was 1.1 fold enrichment (6-mer frequency, TF over GST control); in experiment [3] it was 1.06 fold enrichment (6-mer frequency, TF over GST control); in experiment [4] it was 1.06 fold enrichment (6-mer frequency, TF over GST control); in experiment [5], 1.01 fold enrichment (6-mer frequency, TF over GST control); in experiment [6], 1.02 fold enrichment (6-mer frequency, TF over GST control). The binding signal in experiment [7] is 1.06 fold enrichment (6-mer frequency, TF over GST control); in [8], 1.01 fold enrichment (6-mer frequency, TF over GST control); in [9], 1.13 fold enrichment (6-mer frequency, TF over GST control); in [10], 1.06 fold enrichment (6-mer frequency, TF over GST control); in [11], 1.05 fold enrichment (6-mer frequency, TF over GST control); in [12], 1.06 fold enrichment (6-mer frequency, TF over GST control). For the same sequence, the binding signal in [13] is 1.05 fold enrichment (6-mer frequency, TF over GST control); in [14], 1.1 fold enrichment (6-mer frequency, TF over GST control); in experiment [15], 1.07 fold enrichment (6-mer frequency, TF over GST control); in experiment [16], 1.05 fold enrichment (6-mer frequency, TF over GST control); in experiment [17] it was 1.07 fold enrichment (6-mer frequency, TF over GST control); in [18], 1.04 fold enrichment (6-mer frequency, TF over GST control).

Source of the values: PMC7862700, “An all-to-all approach to the identification of sequence-specific readers for epigenetic DNA modifications on cytosine”.
